Measurements from PubChem BioAssay (NCI).
This is part of a sample that, as a whole, favours compounds with a hit. Of some 79,000 tested, about 15% had one in any assay. Cut-off read from the data, not from the text of the source: active = growth inhibition above about 70%; inactive = the rest.

What was measured:
[1] = NCI Yeast Anticancer Drug Screen. Data for the rad50 strain (AID 155);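 note: 0% = growth of vehicle-only cultures of the same strain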; conditions: S. cerevisiae rad50 strain growth inhibition; at 50.0 µM; active compounds read high
Summary of the method: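 Compounds were tested on a yeast strain with an engineered DNA damage repair alteration; the reported value is growth inhibition normalised to vehicle treatment.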

[2] = NCI Yeast Anticancer Drug Screen. Data for the mec2-1 strain (AID 157); conditions: S. cerevisiae mec2-1 strain, at 50.0 µM, active compounds read high
Summary of the method: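 Cells of the genetically defined mec2-1 yeast strain are incubated with test compound. Inhibition of growth is calculated against vehicle-treated controls.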

[3] = NCI Yeast Anticancer Drug Screen. Data for the sgs1 mgt1 strain (AID 161);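 note: 0% = growth of cultures given vehicle only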; conditions: S. cerevisiae sgs1 mgt1 strain, at 50.0 µM, active compounds read high
Summary of the method: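 Test agents were incubated with a DNA-repair-mutant yeast strain. Growth was then read and compared against vehicle-treated controls.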

[4] = NCI Yeast Anticancer Drug Screen. Data for the cln2 rad14 strain (AID 165);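 note: 0% = growth equal to vehicle treated cultures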; conditions: S. cerevisiae cln2 rad14 strain, at 50.0 µM, active compounds read high
Summary of the method: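 The screen exposed genetically defined yeast (cln2 rad14) to test compounds and scored growth inhibition relative to vehicle-treated controls.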

[5] = NCI Yeast Anticancer Drug Screen. Data for the bub3 strain (AID 167); conditions: S. cerevisiae bub3 mutant strain, at 50.0 µM, active compounds read high
Summary of the method: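 Growth of a checkpoint-deficient yeast mutant is measured after compound exposure. Values represent inhibition relative to vehicle.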

[6] = NCI Yeast Anticancer Drug Screen. Data for the mlh1 rad18 strain (AID 175); conditions: S. cerevisiae mlh1 rad18 strain growth inhibition; at 50.0 µM; active compounds read high
Summary of the method: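 Compound-treated yeast growth, normalised to vehicle controls. Strain bears defined DNA repair mutations.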

Measured: growth inhibition

CN(C)P1(=O)N(c2ccc(Cl)cc2)P(=O)(N(C)C)N1c1ccc(Cl)cc1 (stereo unspecified)
inactive: [1] -14.2% | [2] -35.6% | [3] -13.1% | [4] 2% | [5] -25% | [6] -13.3%

CC(=NCCN(CCN=C(C)c1c(O)cc(C)oc1=O)CCN=C(C)c1c(O)cc(C)oc1=O)c1c(O)cc(C)oc1=O
inactive: [1] 22.4% | [2] -4.3% | [3] 1.8% | [4] 11.4% | [5] 6.3% | [6] 21.8%

CSCCC(NC=O)C(=O)O (stereo unspecified)
inactive: [1] -0.65% | [2] -5.35% | [3] 7.9% | [4] 1.05% | [5] 5.75% | [6] 3.8%

O=c1[nH]c(SCc2ccco2)nc2ccccc12
inactive: [1] 0.05% | [2] 12.7% | [3] 6.3% | [4] -23.7% | [5] 1.8% | [6] -1.75%

CN(C)C(=O)CC(O)c1ccccc1 (stereo unspecified)
inactive: [1] 13.9% | [2] -9.95% | [3] 1.6% | [4] -30.2% | [5] -2.55% | [6] 4.75%

CC(C)CN(CC(C)C)C(=O)CCl
inactive: [1] -3.1% | [2] -0.3% | [3] 14.1% | [4] -15.9% | [5] 6% | [6] -1.65%

O=C1CSC(c2ccc(F)cc2)N1c1nncs1 (stereo unspecified)
inactive: [1] 5.2% | [2] 3.65% | [3] 9.7% | [4] 3.6% | [5] 31.6% | [6] 7.45%

N#Cc1ccc(-n2cccc2)cc1
inactive: [1] -1.8% | [2] -1.6% | [3] 7.35% | [4] -26.8% | [5] -6.2% | [6] -4.5%

Cc1cc(Cl)ccc1OCCCC(=O)NC(Cc1ccccc1)C(=O)O (stereo unspecified)
inactive: [1] 4.85% | [2] 8.95% | [3] -2.15% | [4] 27.5% | [5] -4.2% | [6] 0%

CN(C)C(=O)c1cccc([N+](=O)[O-])c1
inactive: [1] 1% | [2] -3.5% | [3] -4.65% | [4] 2.65% | [5] 13.2% | [6] 31.9%

CC(=O)Oc1ccc2c(c1)c1c(OC(C)=O)c(N(C)C(C)=O)cc(OC(C)=O)c1n2C
inactive: [1] 22.4% | [2] -0.65% | [3] 3.85% | [4] 12.4% | [5] -3.7% | [6] 5.6%

Nc1ccc(F)c(Cl)c1
inactive: [1] 0.85% | [2] -16.4% | [3] 10.7% | [4] -17.9% | [5] -4.25% | [6] 14.7%

CCC(=O)c1c(NOC2OCC(OC(C)=O)C(OC(C)=O)C2OC(C)=O)nc(OC)n(C)c1=O (stereo unspecified)
inactive: [1] -18.3% | [2] -0.65% | [3] -35.2% | [4] 9.6% | [5] -24.8% | [6] -11.5%

O=[N+]([O-])c1ccc(N=Cc2ccccc2)cc1
inactive: [1] 1.95% | [2] -30.6% | [3] 12.9% | [4] 3.75% | [5] 16.5% | [6] 5.8%

O=C1NCC2Cc3ccccc3C(c3ccccc3)=C12 (stereo unspecified)
inactive: [1] -1.6% | [2] -1.1% | [3] 5.6% | [4] -6.15% | [5] -3.9% | [6] -4.25%

c1ccc(C(=NN(CCCCN(N=C(c2ccccc2)c2ccccc2)c2ccccc2)c2ccccc2)c2ccccc2)cc1
inactive: [1] 28.6% | [2] 21.4% | [3] -11.6% | [4] 6.4% | [5] 0.05% | [6] 19.9%

CCCCCCCCCCCCCC(N)=O
inactive: [1] -30.8% | [2] -46.5% | [3] -18.2% | [4] 4.85% | [5] -28.7% | [6] -18%

O=C1c2ccccc2CC12Cc1cc3c(cc1C2=O)CCC3 (stereo unspecified)
inactive: [1] 5.05% | [2] -16.9% | [3] -17.2% | [4] 25.5% | [5] 44.4% | [6] 18.9%

CCC1(C)C(=O)NC(=O)N1C(C)=O (stereo unspecified)
inactive: [1] -5.1% | [2] -21.4% | [3] -3.85% | [4] -44.2% | [5] -12.3% | [6] -7.55%

Cc1nc(N)c(-c2ccccc2)s1
inactive: [1] 18.1% | [2] -15.9% | [3] 7.2% | [4] -11.2% | [5] -7.85% | [6] 11.9%

CCOC(=O)C(NC(C)=O)C(O)c1ccc(C(C)C)cc1 (stereo unspecified)
inactive: [1] 10.8% | [2] 4.4% | [3] 8.45% | [4] -33.7% | [5] 14.8% | [6] 14.7%

NC1=NN(c2ccccc2)C(=O)C1/C(=N\NC(=O)c1cc2ccccc2cc1O)C(=O)Nc1ccc(Cl)c(Cl)c1 (stereo unspecified)
inactive: [1] 28.7% | [2] 10% | [3] -17.2% | [4] 31.6% | [5] 6.95% | [6] 21.1%

Cc1ccc(S(=O)(=O)c2ccccn2)cc1
inactive: [1] -37.2% | [2] -11.2% | [3] -9.35% | [4] -1.7% | [5] -13% | [6] -24.1%

Cc1ccc(Sc2cccc3c2C(=O)c2c(Sc4ccc(C)cc4)cccc2C3(Br)c2ccccc2)cc1
inactive: [1] 13.9% | [2] -8.95% | [3] -2.95% | [4] -27.2% | [5] -0.15% | [6] 0.1%

Cc1cc(=O)[nH]c(NNC(C#N)c2c(O)ccc3ccccc23)n1 (stereo unspecified)
inactive: [1] 23.6% | [2] 13.2% | [3] 24.2% | [4] -2.9% | [5] 1.45% | [6] 12.9%

COC(=O)NN(C(=O)OC)C12CCCCC1N(C(=O)OC)N(C(=O)OC)c1c2ccc2cc(OC)ccc12 (stereo unspecified)
inactive: [1] 24.4% | [2] -0.7% | [3] 7.65% | [4] -14.1% | [5] 4.2% | [6] 10.9%

CCCCCC/C(C)=N\NC(N)=O
inactive: [1] 29.9% | [2] 14.4% | [3] 11.6% | [4] 12.4% | [5] -0.95% | [6] -23.1%

Nc1nnc(-c2ccc(Br)cc2)o1
inactive: [1] 3.05% | [2] -16.9% | [3] -14.2% | [4] -5% | [5] -25.9% | [6] 5%

O=C1c2ccccc2C(=O)N1CNc1ccccc1Cl
inactive: [1] 27.8% | [2] 8.95% | [3] 23.2% | [4] 18.2% | [5] 18.2% | [6] 17.3%

c1ccc(CN[C@]23C4C5CC6C7C5C2C7[C@@](NCc2ccccc2)(C64)N3Cc2ccccc2)cc1 (stereo partly specified)
inactive: [1] 2.7% | [2] -1.05% | [3] -11.8% | [4] -37.4% | [5] -0.85% | [6] 5.25%

O=C(O)CCNc1ccccc1C(=O)O
inactive: [1] -8.4% | [2] -15.2% | [3] -13.9% | [4] -9.6% | [5] -40.8% | [6] -0.25%

CC(=O)N(C(C)=O)n1c(Cc2ccc(C)cc2)nn(C(C)=O)c1=O
inactive: [1] -26.9% | [2] 15.2% | [3] -16.9% | [4] 13.3% | [5] -1.75% | [6] -27.9%

COc1ccc(C2=C(C#N)C(=C(C#N)C#N)NC(N)=C2C#N)cc1
inactive: [1] -11.1% | [2] -1.25% | [3] -21.8% | [4] -4.75% | [5] -19.4% | [6] -17.4%

CCN(C=O)c1ccccc1
inactive: [1] 15.7% | [2] -7.55% | [3] -6.95% | [4] -0.8% | [5] 5.95% | [6] 6.55%

O=S(=O)(O)c1cc(O)c2c(N=Nc3c(S(=O)(=O)O)cc4cc(S(=O)(=O)O)cc(N=Nc5c(S(=O)(=O)O)cc6cc(S(=O)(=O)O)cc(O)c6c5O)c4c3O)cc(S(=O)(=O)O)cc2c1
inactive: [1] -4.7% | [2] 26.6% | [3] 5.45% | [4] -14.8% | [5] -7.6% | [6] 8.5%

COC(=O)c1n[nH]n(Cc2cccs2)c1=O (tested in a mixture with another compound)
inactive: [1] 14.8% | [2] 13.9% | [3] 16.1% | [4] -0.85% | [5] 10.6% | [6] 26.2%

CC(=Nc1ccc(Cl)cc1)c1ccncc1
inactive: [1] -31.9% | [2] -14.5% | [3] -14.8% | [4] -6.4% | [5] 1.3% | [6] -1.8%

O=S(=O)(O)CCCCBr
inactive: [1] 3.6% | [2] -31.4% | [3] 16.8% | [4] -5% | [5] -3% | [6] 13.5%

CC(C)(C)n1c(=O)n(-c2ccccc2)n(C(C)(C)C)c1=O
inactive: [1] 45.5% | [2] -11.8% | [3] -28.2% | [4] 3% | [5] -27.7% | [6] -11%

Cc1ccc(/C=C/C(=O)c2sc(C(N)=S)nc2C)cc1
inactive: [1] 35.9% | [2] 14.2% | [3] 8.15% | [4] 16.3% | [5] 11.2% | [6] 39%

Cc1cc2c(cc1C)-c1nn(-c3ccccc3)c(-c3ccc(Cl)cc3)c1CCO2
inactive: [1] 27.2% | [2] 1.35% | [3] -1.75% | [4] 17.9% | [5] -6.2% | [6] 3.65%
